# Data: PubChem BioAssay AID1578 (Sanford-Burnham Center for Chemical Genomics, 2009)
# Hit rate of the full screen: of about 290,000 compounds, about 3,000 (1%) were called active. The entries come from a sample that favours actives as a whole. Values without a mark were called inactive. Rule as the data show it: active = inhibition mostly above about 36% (no sharp cut-off); inactive = mostly below about 34%.
# Assay: NOD1 signaling inhibitors, primary screen, cell-based, luminescence, uHTS (AID 1578);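 also: HEK-293T reporter cells stimulated with the NOD1 agonist gamma-tri-DAP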
# Conditions: NOD1-driven NF-kB luciferase reporter cells, at 4 µM, hits give high values
row,SMILES,inhibition
1,N#CCCn1c(SCC(=O)NCc2ccco2)nc2ccccc21,-13.3%
2,CC1=CC(C)(C)N(C(=O)CN2C(=O)c3ccccc3C2=O)c2ccc(C)cc21,33.2% (active)
3,NNC(=O)CCN1CCN(C(c2ccccc2)c2ccccc2)CC1,-18.4%
4,Cn1c(/C=C/c2ccccc2)nc2ccccc2c1=O,-12.9%
5,N#CCCN(C(=O)Nc1ccc(Cl)cc1)c1ccccc1,-13%
6,O=C(NCc1ccccc1)c1c(Cl)nc(Cl)c(Cl)c1Cl,54.5% (active)
7,COc1ccc(CN(C)S(=O)(=O)c2nnc(NC(=O)c3cccc(OC)c3)s2)cc1,7.1%
8,Cc1ccc(C(=O)Nc2cccc(C(F)(F)F)c2)cc1Nc1cnccn1,-3.7%
9,Cc1csc(NC(=O)c2cc3c(s2)CCCCC3)n1,73.7% (active)
10,CCSc1nc2ccccc2n1CCOc1ccccc1,-22.7%
11,COc1ccc(CNc2ccc(S(N)(=O)=O)cc2)cc1,2.2%
12,O=Cc1cc(CCC(=O)O)ccc1O,63% (active)
13,COc1ccc(/C=C(\C#N)c2nc3ccccc3[nH]2)cc1O,12%
14,Cc1c(C)n(CC(O)CN(CCO)CCO)c2ccccc12 (centres undefined),-21.9%
15,C(=N\Nc1nc2ccccc2[nH]1)/c1ccccc1,-71.3%
16,O=C1CN(C(=O)NCC(=O)N[C@H](Cc2ccccc2)C(=O)O)c2ccccc2N1,-34.2%
17,Clc1ccc(-n2nnc(-c3cccnc3Cl)n2)cc1Cl,-3%
18,Brc1c(CSc2nc3ccccc3o2)nc2ncccn12,-66.9%
19,COC(=O)c1ccccc1C(=O)c1cccc2ccccc12,30.1%
20,COc1ccc(OC)c(Nc2nc(-c3c(C)nc4ncccn34)cs2)c1,-9.4%
21,COC(=O)CSc1nnc(CNC(=O)c2cccs2)n1-c1cccc(C)c1,-22.2%
22,Cc1ccc(C(=O)Nc2nc(-c3ccccc3)c(-c3ccccc3)o2)cc1,35.6%
23,NNC(=O)c1cccn(Cc2cccc(C(F)(F)F)c2)c1=O,-7.3%
24,O=C(c1ccc(-c2nc3ccccc3s2)s1)N1CCOCC1,82.9% (active)
25,CCCN1C(=O)/C(=C/c2c(N3CCNC(=O)C3CC(=O)OCC)nc3c(C)cccn3c2=O)SC1=S (centres undefined),-1%
26,O=C1Cc2ccccc2C(=O)N1c1ccc(F)cc1Cl,-16.4%
27,C#CC(=O)N(c1ccc(OC)cc1OC)C(C(=O)NC1CCCC1)c1cccs1 (centres undefined),74.7% (active)
28,O=C(N/N=C/c1cccc(OC(=O)c2cccc(Br)c2)c1)c1ccncc1,-35%
29,O=C(/C=C/c1ccccc1Cl)NCCc1ccc(F)cc1,-61.3%
